FadD28 FP inh: blocks FadD28 binding to the bisubstrate probe | fluorescence polarization | inhibition, % at 12.5 µM | 0.22% of 360,000 active | AID 588549; in the data active = inhibition above about 8.5%, passing the limit was not always enough
Rv3671c inh: Rv3671c (M. tuberculosis) protease inhibition. inhibition, % at 5.96 µM. 0.048% of 320,000 active. AID 2606. P9WHR9;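 note: extracellular domain of Rv3671c used as enzyme; 0% = enzyme with DMSO and 100% = no enzyme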
RecA splice inh: inhibitors of M. tuberculosis RecA intein splicing; P9WHJ3; cell-free RecA intein splicing, fluorescence; inhibition, % (no concentration beside the values); 0.75% of 290,000 active; AID 2221; in the data active = inhibition above about 30%;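 note: 0% = vehicle wells and 100% = reference inhibitor control wells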
Mtb hypoxia rep: Mtb hypoxia fluorescent reporter inhibition; 0.1% of 300,000 active; M. tuberculosis hypoxia-regulated fluorescent reporter, fluorescence; AID 1159583; fluorescence inhibition, % (test concentration not listed); in the data active = fluorescence inhibition mostly above about 23%, no sharp cut-off; inactive = mostly below about 17%
UGM FP inh: blocks M. tuberculosis UGM enzyme. P9WIQ1. purified UGM, fluorescence polarization probe displacement. inhibition, % at 10 µM. 0.06% of 320,000 active. AID 504406; in the data active = inhibition above about 10%, passing the limit was not always enough
Target sequence (P9WIQ1 whole entry, looked up): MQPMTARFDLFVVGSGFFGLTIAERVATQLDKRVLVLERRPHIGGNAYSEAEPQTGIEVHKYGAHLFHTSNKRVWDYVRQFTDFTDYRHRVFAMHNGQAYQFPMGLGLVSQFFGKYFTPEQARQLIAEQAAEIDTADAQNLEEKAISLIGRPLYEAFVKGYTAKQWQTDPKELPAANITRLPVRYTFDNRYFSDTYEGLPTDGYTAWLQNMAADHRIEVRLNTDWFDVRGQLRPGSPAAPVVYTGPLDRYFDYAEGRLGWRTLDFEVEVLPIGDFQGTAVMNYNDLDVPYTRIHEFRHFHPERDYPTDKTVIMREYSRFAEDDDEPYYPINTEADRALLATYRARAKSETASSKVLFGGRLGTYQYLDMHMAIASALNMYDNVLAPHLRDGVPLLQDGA
GFP chromo cs: counter-screen GFP chromophore formation inhibition. shares compounds with RecA splice inh. cell-free GFP chromophore formation, fluorescence. EC50, µM. 83% of 2,100 active. AID 434968; call rule not given here
Rv3671c confirm: Rv3671c protease inhibition, confirmation | shares compounds with Rv3671c inh | inhibition, % at 5.96 µM | 40% of 140 active | AID 2761
* hit, by the source's call; ? = inconclusive; / = no result shown. A selection: hits, their analogues and other compounds. The true share with any hit is near 0.92%. Cut-off read from the data, not from the text of the source, unless noted: active = inhibition above about 38%; inactive = the rest.

SMILES	FadD28 FP inh	Rv3671c inh	RecA splice inh	Mtb hypoxia rep	UGM FP inh	GFP chromo cs	others
CC1=NN(c2ccccc2)C(=O)C1	-0.2	-151.3	89.1*	/	1.5	3.1*
CCCc1[nH]nc2c1C(c1cc(OC)ccc1F)C(C#N)=C(N)O2 (stereo not given)	-3.6	4.5	29.9	5.9	-1.6	/
N#C/C(=C/c1ccncc1)c1nc2ccccc2s1	-3.5	-13.9	73.6*	-6.5	-2.5	21.6*
COc1cc(NC(=O)CSc2c3c(nc4ccccc24)CCC3)cc(OC)c1OC	-2.5	-1.5	5.7	11.0	-3.2	/
CCOC(=O)CNc1nnc(SCC(=O)OCC)[nH]c1=O	-0.3	-1.2	41.5*	/	-0.7	6.34*
CCN(CCN(C)C)C(=O)c1ccc2c(c1NCCO)C(=O)c1ccccc1C2=O	1.2	-2.2	47.9*	11.1	-0.4	?
N#CC1=C(N)Oc2n[nH]c(-c3cccs3)c2C1C1C=CCCC1 (stereo not given)	-11.7	-21.4	9.5	8.2	-2.3	/
O=C(O)C1Nc2c(O)cc(Cl)c([N+](=O)[O-])c2C2C=CCC12 (stereo not given)	59.2*	49.2*	42.8*	18.4	1.3	13.1*	Rv3671c confirm=18.1
Cc1cc(C)nc(N2N=C(CSc3ccc(Cl)cc3)CC2=O)n1	1.6	9.0	17.0	13.1	-1.7	/
N#Cc1c(-c2ccccc2)nc(SCC(=O)N2c3ccccc3Sc3ccccc32)[nH]c1=O	-9.3	-23.5	44.2*	3.5	0.1	10.4*
CC(C)c1[nH]nc2c1C1(CCN(Cc3ccccc3)CC1)C(C#N)=C(N)O2	0.6	-1.6	67.5*	6.3	0.5	21.3*
Cc1ccccc1NC1=C/C(=N\S(=O)(=O)c2ccc(C(=O)O)cc2)c2ccccc2C1=O	2.1	-191.1	96.0*	-0.2	4.0	10.7*
CC(=NN=c1sc2ccccc2n1C)c1ccccn1	/	/	/	-3.2	/	/
CCOC(=O)c1c(C)[nH]c(C(=O)NN=Cc2ccc(Br)cc2)c1C	/	/	/	5.5	/	/
COc1ccc2c(c1)-c1nc(N=Cc3ccccc3O)sc1CC2	/	/	/	1.7	/	/
O=S(=O)(Nc1c(O)ccc2ccccc12)c1ccc(F)cc1	-0.9	-6.2	95.4*	6.9	3.3	3.04*
CCC(=O)N1CC2(c3ccccc3)CN(C(=O)CC)CC(c3ccccc3)(C1)C2=O	-3.2	8.2	-0.4	8.5	2.6	/
Cc1cc(OC(=O)c2ccccc2)n(CCC#N)n1	-2.5	-71.7	84.8*	/	1.3	10.9*
Cn1c(C=NO)nc2ccccc21	/	/	/	4.2	/	/
COc1cc2c(cc1OC)-c1c(OC)c(OC)cc3c1[C@H](C2)N(C)CC3	0.4	-22.9	34.1*	/	0.1	21.9*
CC(=O)NN=Cc1cc(C)n(-c2ccc(Br)cc2)c1C	/	/	/	16.6	/	/
C/C(CC(=O)Nc1cc(C)ccn1)=N\NC(=O)c1cccc(C)c1	-2.2	2.9	70.1*	/	0.7	18.2*
CCc1nc(N2CCN(C(=O)CCl)CC2)c2c3c(sc2n1)CC(C)CC3 (stereo not given)	-6.2	-8.0	87.3*	/	2.1	2.58*
COc1ccc(NC(=O)Cn2ncc(Cl)c(Cl)c2=O)cc1S(=O)(=O)N1CCOCC1	-3.0	-13.3	43.2*	8.6	-0.7	30.5*
C[n+]1c2ccccc2nc2ccc(NCCO)cc21	43.6*	43.5*	64.0*	/	0.1	11.8*	Rv3671c confirm=41.9*
SMILES	FadD28 FP inh	Rv3671c inh	RecA splice inh	Mtb hypoxia rep	UGM FP inh	GFP chromo cs	others
CC(=O)Nc1ccc(C(=O)OCC(=O)c2cccc([N+](=O)[O-])c2)cc1	-2.8	1.8	-1.4	/	3.1	/
Cc1sc(-n2c(C)cc(C=C3C(=O)NC(=O)NC3=O)c2C)c(C#N)c1C	/	0.4	-6.0	-6.2	-1.1	/
CC(/C=C1\SC(=S)N(NS(=O)(=O)c2ccccc2)C1=O)=C\c1ccccc1	?	4.2	18.8	-1.3	-1.0	/
Cc1[nH]n(-c2ccc(Cl)cc2)c(=O)c1/C=N/c1nnc(-c2ccccc2)s1	3.0	-40.5	-3.8	/	0.5	/
O=C1C=C(c2ccc(CO)cc2)CC(c2ccc3c(c2)OCO3)C1 (stereo not given)	/	/	/	19.2	/	/
Cc1ccc(C(=O)OCn2ncc(Cl)c(Cl)c2=O)cc1	-5.4	-9.6	74.9*	3.8	0.2	6.36*
COc1ccc(NC(=O)CSc2c3c(nc4cc(Cl)ccc24)CCCC3)cc1OC	-2.3	-15.7	-11.8	17.2	-2.5	29.1*
CNc1ccc2nc3ccccc3[n+](C)c2c1	57.4*	107.5*	44.5*	/	2.2	16.6*	Rv3671c confirm=82.5*
O=C1CCCC2=C1C(c1ccc3c(c1)OCO3)c1c([nH]n(-c3ccccc3)c1=O)N2 (stereo not given)	1.1	-6.8	74.2*	-2.9	0.5	13.6*
O=c1[nH]c(N2CCOCC2)cc2ccccc12	-3.0	-108.3	69.0*	-0.6	2.9	23.9*
O=C(CSc1nnc(-c2c[nH]c3ccccc23)o1)N(Cc1ccccc1)c1ccc(F)cc1	-5.0	-89.8	1.0	6.0	0.2	/
Cc1[nH]nc2c1C1(CCN(Cc3ccccc3)CC1)C(C#N)=C(N)O2	1.2	-2.5	84.9*	/	2.6	14.1*
O=S(=O)(Nc1cccc2ccccc12)c1ccccc1	-2.5	4.3	-0.1	6.9	/	/
C/C(C=NNC(=O)Cn1cnc2ccccc21)=C\c1ccccc1	/	/	/	6.2	/	/
O=C(Sc1nnc(-c2ccccc2)o1)N1c2ccccc2Sc2ccccc21	-2.5	-0.5	56.6*	12.6	1.0	0.918*
CCCCCCCC/C=C\CCCCCCCC(=O)O	2.2	3.9	28.5	/	-0.8	/
COc1cc(/C=C2/C(=O)N(c3ccc([N+](=O)[O-])cc3)N=C2N2CCOCC2)ccc1O	0.9	-181.9	45.6*	8.3	1.6	23.3*
CC(=NNC(=O)CNC(=O)C1COc2ccccc2O1)c1ccc(Cl)cc1 (stereo not given)	/	/	/	9.0	/	/
N#CC(C#N)=C(C#N)c1ccc(Nc2ccccc2)cc1	-1.8	-1.8	51.9*	5.6	-0.4	4.56*
CC1=NN(c2ccc(Cl)cc2)C(=O)C1	0.5	-186.2	95.9*	13.7	0.4	3.45*
C/C(=C\c1ccco1)C1C(C#N)=C(N)Oc2n[nH]c(-c3ccccc3)c21 (stereo not given)	-14.9	2.8	76.6*	3.8	-0.4	17.7*
COc1cc(C=NNC(=O)c2ccncc2)ccc1OCCN1CCCCC1	/	/	/	7.7	/	/
COCCNC(=O)c1c(N)n(N=Cc2ccc(F)cc2)c2nc3ccccc3nc12	/	/	/	-1.6	/	/
COc1cc(/C=N\NC(=O)c2ccccc2F)ccc1Oc1ccc([N+](=O)[O-])cn1	-0.6	8.1	33.7*	/	1.5	>38
COC(=O)[C@@]1(Cc2ccc(F)cc2)C2c3cc(C(=O)N(C)C)n(Cc4ccc(OC(F)(F)F)cc4)c3CC2CN1C(=O)c1ccccc1 (stereo not given in full)	/	/	/	4.2	/	/

Screening data: PubChem BioAssay, several laboratories
